Rows were chosen to be rich in hits. Some 8.7% of all compounds tested hit in one or more screens of this group.
AMA1-RON2 inh: inhibitors of Plasmodium falciparum AMA1-RON2 interaction; AlphaScreen AMA1-biotinylated RON2 peptide binding; Potency, µM (titrated, usually from 58.2 µM), without a hit: at the top dose activity change, negative = inhibition, usual class: inhibitors; actives 0.2% (n = 360,000); AID 720542;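 also: 0% = vehicle wells and -100% = peptide control; nearly all actives have a fitted effect of over 45% in size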
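AMA1 (3D7) with his tag at 25 nM final met compounds first, then biotinylated RON2 peptide at 25 nM; detection used donor plus acceptor beads, 10 µg/mL apiece, read by AlphaScreen after 30 min at room temperature.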
Pf growth 48h: inhibits P. falciparum growth in the first generation, 48 h; actives 5.9% (n = 310,000); P. falciparum luciferase growth in erythrocytes, 48 h; Potency, µM (titrated, usually from 28.7 µM), for inactives: at the highest dose activity change, negative = inhibition, usual class: inhibitors
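Luminescence readout; reporter = integrated firefly luciferase in P. falciparum. RBC culture at 2% hematocrit, 0.1% parasitemia final, 37 C/5% CO2; decreased signal taken as growth inhibition.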
Pf growth 96h: P. falciparum growth inhibition at 96 hours; actives 6.9% (n = 320,000); AID 504834; Potency, µM (top dose mostly 28.7 µM), for the others: at the top dose activity change, negative = inhibition, hits mostly inhibitors; P. falciparum luciferase reporter growth, 96 h
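Erythrocytes infected with luciferase-expressing P. falciparum were dispensed at 2% hematocrit and 0.05% parasitemia (final), then incubated with compounds 96 hours at 37 C in 5% CO2. Luminescence after detection reagent addition reported growth.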
VACV Venus inh: inhibitors of vaccinia virus (Venus reporter) | Vaccinia virus Venus reporter expression, fluorescence | Potency, µM (top dose mostly 36.5 µM), for the others: at the highest dose activity change, negative = inhibition, most hits filed as inhibitors | actives 0.46% (n = 330,000) | AID 720580; calls by dose curve; tested in A549 cells; also: nearly all actives have a fitted effect of over 30% in size
Vaccinia mCherry: inhibitors of vaccinia virus infection (mCherry reporter signal); Vaccinia virus mCherry reporter infection, fluorescence; Potency, µM (series often up to 36.5 µM), for inactives: at the top dose activity change, negative = inhibition, usual class: inhibitors; actives 0.63% (n = 310,000); AID 720579; calls by dose curve; tested in A549 cells; also: nearly all actives have a fitted effect of over 35% in size
* hit, by the source's call. Unless noted, calls follow the shape of the dose curve; as a rule, active = well fitted curve in the direction sought with a large enough effect; inconclusive = small, poorly fitted or top-dose-only effect, or another doubt; inactive = no such curve, though single readings can be large; an effect the other way counts as inactive or inconclusive. Unless noted, % is scaled to controls: 0 for no effect and ±100 for the full control effect; potency is read from the fitted curve at half-maximal effect.

Results for CC1CCc2onc(C(=O)N3CCN(c4ccc(Cl)cc4)CC3)c2C1 (stereo not given) ?
VACV Venus inh: -12%; Vaccinia mCherry: -2%

How did Cc1cc(C)cc(-n2c(SCC(=O)N3CCc4ccccc43)nc3c([nH]c4ccccc43)c2=O)c1 do in these assays?
VACV Venus inh: 7%; Vaccinia mCherry: 9%

Results for O=C(CN1CCCCC1)Nc1ccc(NC(=O)c2ccccc2Cl)cc1Cl ?
AMA1-RON2 inh: -2%; Pf growth 48h: -9%; Pf growth 96h: 15µM*; VACV Venus inh: -28%; Vaccinia mCherry: inactive

Results for CCc1cc[n+](/C(C(=S)Nc2cccc(C)c2)=C(/[O-])c2ccc(C)c([N+](=O)[O-])c2)cc1 ?
AMA1-RON2 inh: inconclusive; Pf growth 48h: inconclusive; Pf growth 96h: 0.15µM*; VACV Venus inh: -8%; Vaccinia mCherry: inactive

What do the screens show for `COc1cc2nc(Cl)nc(N3CCOCC3)c2cc1OC`?
AMA1-RON2 inh: -6%; Pf growth 48h: 8%; Pf growth 96h: 9%; VACV Venus inh: -19%; Vaccinia mCherry: -18%

Results for CCOC(=O)c1ccc2c(c1)n(CC)c(C)[n+]2CC ?
AMA1-RON2 inh: 40%; Pf growth 48h: inconclusive; Pf growth 96h: 30%; VACV Venus inh: -15%; Vaccinia mCherry: -9%

What do the screens show for `CC1CCCC(NC(=O)NC(=O)COC(=O)c2ccc(O)cc2O)C1C` (stereo not given)?
AMA1-RON2 inh: -5%; Pf growth 48h: 7.4µM*; Pf growth 96h: inconclusive

Results for CCOC(=O)c1c(CSc2ccc(C)cc2)n(C)c2cc(Br)c(O)c(CN(C)C)c12 ?
AMA1-RON2 inh: 0%; Pf growth 48h: 4.1µM*; Pf growth 96h: 10%

How did Cc1cccc(Nc2cc(=O)[nH]c(=O)[nH]2)c1C do in these assays?
AMA1-RON2 inh: -3%; Pf growth 48h: -9%; Pf growth 96h: 276%; VACV Venus inh: -3%; Vaccinia mCherry: inactive

Results for COc1ccc(CC(=O)N2CCN(c3ccccn3)CC2)cc1OC ?
AMA1-RON2 inh: -5%; Pf growth 48h: -11%; VACV Venus inh: -10%; Vaccinia mCherry: -11%

What do the screens show for `Cc1cc(Nc2ccc(Cl)cc2)nc(N)n1`?
AMA1-RON2 inh: 2%; Pf growth 48h: inconclusive; Pf growth 96h: 2.6µM*

What do the screens show for `CCOC(=O)c1ccc(NC(=O)C(C)N2C(=O)c3ccccc3C2=O)cc1` (stereo not given)?
AMA1-RON2 inh: 2%; Pf growth 48h: 12%; Pf growth 96h: inconclusive; VACV Venus inh: -6%; Vaccinia mCherry: inactive

How did CN(CC(=O)NCc1ccccc1)S(=O)(=O)c1ccc2c(c1)CCC(=O)N2 do in these assays?
AMA1-RON2 inh: 4%; Pf growth 48h: -2%; Pf growth 96h: 47%

Results for Cc1sc2ncnc(N/N=C/c3ccc(O)cc3)c2c1C ?
AMA1-RON2 inh: 42%; Pf growth 48h: 13%; Pf growth 96h: inconclusive; VACV Venus inh: -26%; Vaccinia mCherry: inconclusive

What do the screens show for `COc1ccc(-c2cc(C(=O)Nc3c(C)n(C)n(-c4ccccc4)c3=O)c3ccccc3n2)cc1OC`?
AMA1-RON2 inh: 14%; Pf growth 48h: inconclusive; Pf growth 96h: 23%; VACV Venus inh: -7%; Vaccinia mCherry: -14%

Results for CCOc1ccc2nc(N3CCCC(C(=O)NCCc4ccc(SC)cc4)C3)sc2c1 (stereo not given) ?
VACV Venus inh: -16%; Vaccinia mCherry: -12%

Results for COc1ccc(-c2cc(-c3ccccc3)nc(N3CCCC3)n2)cc1OC ?
AMA1-RON2 inh: 52%; Pf growth 48h: 9.3µM*; Pf growth 96h: 0%

What do the screens show for `COc1ccc(C2=Nn3c([n+](C)c4ccccc43)SC2)cc1`?
AMA1-RON2 inh: -5%; Pf growth 48h: 0.83µM*; Pf growth 96h: -23%; VACV Venus inh: inconclusive; Vaccinia mCherry: -15%

Results for CCOc1ccc(CCNC(=O)CN2C(=O)NC3(CCCCCC3)C2=O)cc1OCC ?
AMA1-RON2 inh: -8%; Pf growth 48h: 13µM*; Pf growth 96h: inconclusive

How did COC(=O)c1ccc(Oc2cc(C)nc(NCc3ccccc3)n2)cc1 do in these assays?
AMA1-RON2 inh: 21%; Pf growth 48h: inconclusive; Pf growth 96h: 10µM*; VACV Venus inh: -12%; Vaccinia mCherry: -11%

Results for Cc1cc(C)cc(NS(=O)(=O)c2ccc3[nH]cc(C(=O)NCc4ccco4)c(=O)c3c2)c1 ?
AMA1-RON2 inh: 8%; Pf growth 48h: inconclusive; Pf growth 96h: 122%; VACV Venus inh: 11µM*; Vaccinia mCherry: 10µM*

What do the screens show for `CC1CCN(c2c(NCC3CCC(C(=O)NCCc4ccccc4)CC3)c(=O)c2=O)CC1` (stereo not given)?
AMA1-RON2 inh: 25%; Pf growth 48h: -20%; Pf growth 96h: inconclusive; VACV Venus inh: -18%; Vaccinia mCherry: -8%

Results for Cc1ccc(-c2nnc(SC(C)C(=O)NCC3CCCO3)nc2-c2ccc(C)cc2)cc1 (stereo not given) ?
AMA1-RON2 inh: -25%; Pf growth 48h: 13µM*; Pf growth 96h: 9.3µM*; VACV Venus inh: -25%; Vaccinia mCherry: -12%

What do the screens show for `COC(=O)c1ccc(Oc2nc(C)cc(Oc3ccccc3)n2)cc1`?
AMA1-RON2 inh: -15%; Pf growth 48h: inconclusive; Pf growth 96h: 8%; VACV Venus inh: 7%; Vaccinia mCherry: -10%

What do the screens show for `CC(C)CCNC(=O)[C@H](CC(C)C)NC(=O)[C@H]1O[C@@H]1C(=O)O`?
Pf growth 48h: 3.7µM*; Pf growth 96h: 2.1µM*

What do the screens show for `CC(C)CCNC(=O)NC(=O)COC(=O)c1cc(S(=O)(=O)N2CCOCC2)ccc1N1CCCCC1`?
AMA1-RON2 inh: -6%; Pf growth 48h: 9.3µM*; VACV Venus inh: -11%; Vaccinia mCherry: -13%

What do the screens show for `FC(F)(F)c1ccc(CN2C[C@@H]3C(c4ccc(Cl)nc4)C4(c5cccnc5)CC3(C4)[C@H]2c2ccccc2)cc1` (stereo not given in full)?
AMA1-RON2 inh: -14%; Pf growth 48h: 3.3µM*; Pf growth 96h: 2.3µM*; VACV Venus inh: inconclusive; Vaccinia mCherry: inconclusive

What do the screens show for `Cc1cccc(C)c1OCC(O)CN(Cc1ccccc1O)C1CCCCC1` (stereo not given)?
AMA1-RON2 inh: -6%; Pf growth 48h: 0.26µM*; Pf growth 96h: 0.26µM*; VACV Venus inh: -16%; Vaccinia mCherry: inactive

What do the screens show for `COc1ccc(C(CCNCc2ccc(N(C)C)cc2)c2ccccc2OC)cc1` (stereo not given)?
AMA1-RON2 inh: 13µM*; Pf growth 48h: inconclusive; Pf growth 96h: inconclusive; VACV Venus inh: -26%; Vaccinia mCherry: inconclusive

How did COc1ccc(/C=N\NC(=O)c2cc(O)c(O)c(O)c2)cc1CN1CCN(c2ccc(F)cc2)CC1 do in these assays?
AMA1-RON2 inh: -18%; Pf growth 48h: 4.7µM*; Pf growth 96h: inconclusive; VACV Venus inh: -19%; Vaccinia mCherry: -14%

Results for Cc1cccc([C@@H]2[C@@H]3C(=O)N(Cc4ccccc4)C(=O)[C@@H]3[C@]3(Cc4ccccc4)C(=O)N(c4cccc(Cl)c4)C(=O)N23)c1 ?
AMA1-RON2 inh: -5%; Pf growth 48h: 4.7µM*; Pf growth 96h: 12µM*; VACV Venus inh: -2%; Vaccinia mCherry: inconclusive

How did COc1cccc(CNC(=O)Cc2c(C)c3ccc(OC)c(C)c3oc2=O)c1 do in these assays?
VACV Venus inh: -8%; Vaccinia mCherry: -10%

What do the screens show for `COc1ccc(OC)c(CC(=O)NC(c2ccccc2)c2ccccc2)c1`?
AMA1-RON2 inh: -7%; Pf growth 48h: inconclusive; Pf growth 96h: 6.6µM*; VACV Venus inh: -11%; Vaccinia mCherry: -4%

Screening data deposited in PubChem BioAssay by National Center for Advancing Translational Sciences (NCATS).
